We go through one molecule from PubChem BioAssay AID2284154 (EPA ToxCast).

The AC50 is the concentration giving half of the maximal activity seen.

The source made the active and inactive calls. The calls were made as follows: active = hit-call score of the fitted dose curve at least 0.9, where 1 is the maximum; inactive = score below 0.9.

Chain of Muscarinic acetylcholine receptor M3 (Homo sapiens) (P20309 whole entry, looked up): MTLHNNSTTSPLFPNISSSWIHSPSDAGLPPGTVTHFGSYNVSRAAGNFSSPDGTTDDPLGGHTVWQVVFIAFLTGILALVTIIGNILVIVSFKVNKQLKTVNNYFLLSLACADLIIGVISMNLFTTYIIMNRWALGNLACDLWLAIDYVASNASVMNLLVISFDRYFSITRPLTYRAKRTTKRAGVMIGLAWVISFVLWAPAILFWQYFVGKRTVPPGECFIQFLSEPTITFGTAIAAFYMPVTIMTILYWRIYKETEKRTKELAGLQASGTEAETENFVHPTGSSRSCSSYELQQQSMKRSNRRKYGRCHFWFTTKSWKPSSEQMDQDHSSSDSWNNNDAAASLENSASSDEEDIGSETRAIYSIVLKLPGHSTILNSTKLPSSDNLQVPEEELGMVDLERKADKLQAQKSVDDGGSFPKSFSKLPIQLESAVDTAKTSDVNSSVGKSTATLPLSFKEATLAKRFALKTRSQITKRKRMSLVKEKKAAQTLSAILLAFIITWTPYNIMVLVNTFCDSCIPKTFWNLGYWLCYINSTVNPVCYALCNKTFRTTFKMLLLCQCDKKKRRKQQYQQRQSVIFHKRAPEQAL

This test concerns the target Muscarinic acetylcholine receptor M3 (Homo sapiens) (UniProt P20309). As to the kind of experiment: ERF_FR_GPCR_hCHRM3: Eurofins (ERF) G Protein-Coupled Receptor (GPCR) Radioligand Binding LeadHunter Assay for human Muscarinic Acetylcholine Receptor M3 Antagonism, conducted at France lab site. The procedure: ERF_FR_GPCR_hCHRM3 is a biochemical, single-readout assay that uses extracted gene-proteins in a cell-free assay. Measurements were taken 1 hour after chemical dosing in a 96-well plate. See M3 Human Acetylcholine (Muscarinic) GPCR Binding (Antagonist Radioligand) Assay, Cerep.ERF_FR_GPCR_hCHRM3 is an assay component calculated from the ERF_FR_GPCR_hCHRM3 assay. It is designed to measure radioligand binding using a type of binding reporter as detected by scintillation counting with radiometry technology.Data from the assay component ERF_FR_GPCR_hCHRM3 was analyzed at the assay endpoint, ERF_FR_GPCR_hCHRM3, in the positive analysis fitting direction relative to DMSO as the negative control and baseline of activity. Using a type of binding reporter, loss-of-signal activity can be used to understand changes in binding as they relate to gene CHRM3. To generalize the intended target to other relatable targets, this assay endpoint is annotated to the gpcr intended target family, where the subfamily is acetylcholine (Muscarinic).
Human cells are incubated for 60 minutes at room temprature with [3H]4-DAMP ligand (0.2 nM) and 4-Damp methiodide as control inhibitor.Test Sample Requirements: Minimum for 1) Screen: 60 ul of 10 mM stock -OR- 1 mg (pre-weighed) for 10 uM final testing. 2) Dose Response: 90 ul of 10 mM stock -OR- 1 mg (pre-weighed) for a top concentration at 10 uM.
Turning to `O=C(/C=C/c1ccc(O)cc1)CC(=O)/C=C/c1ccc(O)cc1`, the concentration at half-maximal activity (AC50) is 2710 nM (active).
